The values below come from PubChem BioAssay (NCI).

Compounds without any hit were thinned out: in the full panel of roughly 83,000, 20% have a hit.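 Testing used 96-well plates and a 48-hour single-concentration exposure. Example: -40 means 40% of the starting cells died.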 Unmarked numbers belong to inactive results. Activity calls are given as the source filed them. Rule for the calls: active = growth percent below 10; inactive = the rest.

The first test has as its system SNB-75 CNS. Briefly: NCI-60 one-dose screen, 48 h (100 = growth as untreated, 0 = no growth, -100 = all killed). The conditions noted are these: 10 µM unless noted.
Regarding `CC(C)CNc1nc(N=[N+]=[N-])nc(NCC(C)C)n1`, the growth was 37.3% [100 µM].
Consider `CCCCCCCSc1ncnc2[nH]ncc12`, for which the growth was 59.3%.
Take `COC(=O)[C@H](Cc1cn(C)cn1)NC(=O)[C@H](Cc1ccccc1)NC(=O)Nc1cc(C(F)(F)F)cc(C(F)(F)F)c1`: the growth was -98.2% [100 µM] (active).
On to `CC[N+](CCCCCCCCCC[N+](CC)(c1ccccn1)c1ccccn1)(c1ccccn1)c1ccccn1`, for which the growth is 6.81% (active).
On to `CCCCCCC(CC#N)(CCC)CCCC` (stereo not given), for which the growth is 88.7%.
For `O=C1NC(=O)/C(=C\c2ccco2)S1`, the growth was 97.7%.
On to `Cc1sc2nc3c4ccccc4c(NCCCN(C)C)nn3c(=O)c2c1C`, for which the growth was 54.3%.
Same read-out and setting: the figure for `COc1ccc([N+](=O)[O-])c(S(=O)(=O)c2ccc(Cl)cc2)n1` is 78%; for `COc1ccc(NC(=O)c2ccccc2-c2ccccc2)c(C(N)=O)c1` it is -10.7% (active); for `CCCCCc1c(C)[nH]c(/C=C2\N=C(c3ccc[nH]3)C=C2Oc2ccccc2)c1C` it is -62.1% [100 µM] (active).
On to `COc1ccc(NC(=O)[C@@H]2C[C@H]2c2ccccc2)c(C(N)=O)c1`, for which the growth was 96.2%.
For the compound `COc1cc(-c2n[nH]nc2-c2ccccn2)cc(OC)c1OC`, the growth is 88.1%.
`COC(=O)[C@H](Cc1cnc[nH]1)NC(=O)[C@@H](NC(=O)Nc1cc(C(F)(F)F)cc(C(F)(F)F)c1)C(C)C`: the growth is -95.3% [100 µM] (active).
`O=C1C(=O)/C(=C/c2ccccc2)CCCCCC/C1=C/c1ccccc1`: the growth was 68%.
Consider `O=C(Nc1ccc(Cl)cc1)Nc1nc2ccc(OC(F)(F)F)cc2o1`, for which the growth is 97%.
With `COc1ccc(N2CCN(CC(=O)N3CCN(c4nnc(-c5ccccc5)c(-c5ccccc5)n4)CC3)CC2)cc1`, the growth was 70.2%.
Regarding `CCCCCCCCCCCCCCCCNC(=O)Nc1ccc2ccccc2c1`, the growth is 98.1%.
Take `FCc1ncc(-c2ccc(C(F)(F)F)cc2)c(NC2CCCCCC2)n1`: the growth was 28.6% [100 µM].
Same read-out and setting: under `O=Cc1ncc(-c2ccc(C(F)(F)F)cc2)c(NC2CCCCCC2)n1` stands -15.7% [100 µM] (active); under `COC(=O)[C@H](Cc1cn(C)cn1)NC(=O)[C@@H](NC(=O)Nc1cc(C(F)(F)F)cc(C(F)(F)F)c1)C(C)C`, -99.8% [100 µM] (active); under `CSc1nc(-c2ccc(O)cc2O)c2c(=O)[nH]c(Nc3ccc(S(=O)(=O)Nc4nc(C)cc(C)n4)cc3)nc2n1`, 73.1%.
As to `CC(C)OP(=O)(OC(C)C)c1ncc(-c2ccc(C(F)(F)F)cc2)c(NC2CCCCCC2)n1`, the growth is -18.6% [33.3 µM] (active).
On to `NS(=O)(=O)c1ccc(-n2nc(-c3ccc(Br)cc3)ccc2=O)cc1`, for which the growth was 8.35% [100 µM] (active).
Turning to `CC1CC=CCC1C1OCC(C)(C)CO1` (stereo not given), the growth is 90%.
In the case of `N[C@H](CS)C(=O)O`, the growth was 84.2%.
As to `CCCCCc1c(C)[nH]c(/C=C2\N=C(c3ccc[nH]3)C=C2Oc2ccc(Cl)cc2)c1C`, the growth is -40% [100 µM] (active).
Consider `[N-]=[N+]=NCc1ncc(-c2ccc(C(F)(F)F)cc2)c(NC2CCCCCC2)n1`, for which the growth is 65.8% [50 µM].
For `COc1ccc(-c2nnc3c4[nH]cnc4ncn23)c(OC)c1`, the growth was 39.2%.
As for `C1CCC(C(CC2CCCCN2)C2CCCCC2)CC1` (stereo not given), the growth was 7.79% (active).
The same measure, in the same setting: under `CCOC(=O)c1sc(NC(=O)COc2cccc(/C=C3\Cc4ccc(Cl)cc4C3=O)c2)nc1C` stands 113%.
On the same count and under the same terms, under `CCCCCCCC[Si](OCC)(OCC)OCC` stands 85.2%.
For the compound `CCOc1cc(CCNS(=O)(=O)c2ccc(C)cc2)c(C(C)=O)cc1OCC`, the growth was 93.3% [100 µM].
In the case of `CC(=O)c1ccc(NS(=O)(=O)c2ccc([N+](=O)[O-])cc2)cc1`, the growth is 97.7%.
With `COC(=O)[C@H](CCCCNC(=O)OCc1ccccc1)NC(=O)[C@@H](NC(=O)Nc1cc(C(F)(F)F)cc(C(F)(F)F)c1)C(C)C`, the growth was -88.7% [100 µM] (active).
Same read-out and setting: the figure for `O=C(/C=C/c1c(-c2ccccc2)[nH]c2ccccc12)S(=O)(=O)c1ccccc1` is 84.5%; for `CCOC(=O)C(C(=O)OCC)C1CCCCC1` it is 87.6%; for `CNc1nc(NC2CCCC2)nc(Sc2ccc(OC)cc2)n1` it is 48.9% [100 µM].
In the case of `O=c1sc2ncnc3ncn1c32`, the growth was 46.1%.
The same measure, in the same setting: the figure for `Cc1nn2c(/C=C3/C(=O)Nc4cc(Cl)ccc43)c(-c3ccccc3)nc2s1` is -20.2% (active); for `Nc1nc2c(nnn2Cc2ccc(Cl)c(Cl)c2)c(=O)[nH]1` it is 90.5%.

The test system of a further test is SNB-19 CNS. Described as above. Conditions: 10 µM unless noted.
As to `CC(C)CNc1nc(N=[N+]=[N-])nc(NCC(C)C)n1`, the growth is 54.8% [100 µM].
Take `CCCCCCCSc1ncnc2[nH]ncc12`: the growth was 80.9%.
As for `COC(=O)[C@H](Cc1cn(C)cn1)NC(=O)[C@H](Cc1ccccc1)NC(=O)Nc1cc(C(F)(F)F)cc(C(F)(F)F)c1`, the growth is -95.9% [100 µM] (active).
Consider `CC[N+](CCCCCCCCCC[N+](CC)(c1ccccn1)c1ccccn1)(c1ccccn1)c1ccccn1`, for which the growth is 13.3%.
With `CCCCCCC(CC#N)(CCC)CCCC` (stereo not given), the growth was 100%.
Same read-out and setting: under `O=C1NC(=O)/C(=C\c2ccco2)S1` stands 101%.
With `Cc1sc2nc3c4ccccc4c(NCCCN(C)C)nn3c(=O)c2c1C`, the growth was 81.6%.
With `COc1ccc([N+](=O)[O-])c(S(=O)(=O)c2ccc(Cl)cc2)n1`, the growth is 92%.
For `COc1ccc(NC(=O)c2ccccc2-c2ccccc2)c(C(N)=O)c1`, the growth is 39.8%.
For `CCCCCc1c(C)[nH]c(/C=C2\N=C(c3ccc[nH]3)C=C2Oc2ccccc2)c1C`, the growth was -95.2% [100 µM] (active).
On the same count and under the same terms, under `COc1ccc(NC(=O)[C@@H]2C[C@H]2c2ccccc2)c(C(N)=O)c1` stands 96.3%; under `COc1cc(-c2n[nH]nc2-c2ccccn2)cc(OC)c1OC`, 94.8%; under `COC(=O)[C@H](Cc1cnc[nH]1)NC(=O)[C@@H](NC(=O)Nc1cc(C(F)(F)F)cc(C(F)(F)F)c1)C(C)C`, -96.3% [100 µM] (active).
Take `O=C1C(=O)/C(=C/c2ccccc2)CCCCCC/C1=C/c1ccccc1`: the growth is 67.9%.
With `O=C(Nc1ccc(Cl)cc1)Nc1nc2ccc(OC(F)(F)F)cc2o1`, the growth was 93.2%.
For `COc1ccc(N2CCN(CC(=O)N3CCN(c4nnc(-c5ccccc5)c(-c5ccccc5)n4)CC3)CC2)cc1`, the growth is 62.8%.
For the compound `CCCCCCCCCCCCCCCCNC(=O)Nc1ccc2ccccc2c1`, the growth is 96.9%.
As for `FCc1ncc(-c2ccc(C(F)(F)F)cc2)c(NC2CCCCCC2)n1`, the growth was 32.6% [100 µM].
Regarding `O=Cc1ncc(-c2ccc(C(F)(F)F)cc2)c(NC2CCCCCC2)n1`, the growth was -47.6% [100 µM] (active).
The same measure, in the same setting: under `COC(=O)[C@H](Cc1cn(C)cn1)NC(=O)[C@@H](NC(=O)Nc1cc(C(F)(F)F)cc(C(F)(F)F)c1)C(C)C` stands -90.3% [100 µM] (active); under `CSc1nc(-c2ccc(O)cc2O)c2c(=O)[nH]c(Nc3ccc(S(=O)(=O)Nc4nc(C)cc(C)n4)cc3)nc2n1`, 96.1%; under `CC(C)OP(=O)(OC(C)C)c1ncc(-c2ccc(C(F)(F)F)cc2)c(NC2CCCCCC2)n1`, -27.9% [33.3 µM] (active).
For the compound `NS(=O)(=O)c1ccc(-n2nc(-c3ccc(Br)cc3)ccc2=O)cc1`, the growth was 36.5% [100 µM].
Take `CC1CC=CCC1C1OCC(C)(C)CO1` (stereo not given): the growth was 102%.
Consider `N[C@H](CS)C(=O)O`, for which the growth is 96.1%.
In the case of `CCCCCc1c(C)[nH]c(/C=C2\N=C(c3ccc[nH]3)C=C2Oc2ccc(Cl)cc2)c1C`, the growth is -32.9% [100 µM] (active).
For `[N-]=[N+]=NCc1ncc(-c2ccc(C(F)(F)F)cc2)c(NC2CCCCCC2)n1`, the growth is 85.2% [50 µM].
As for `COc1ccc(-c2nnc3c4[nH]cnc4ncn23)c(OC)c1`, the growth was 96%.
As to `C1CCC(C(CC2CCCCN2)C2CCCCC2)CC1` (stereo not given), the growth is 13.2%.
Turning to `CCOC(=O)c1sc(NC(=O)COc2cccc(/C=C3\Cc4ccc(Cl)cc4C3=O)c2)nc1C`, the growth was 99.9%.
In the case of `CCCCCCCC[Si](OCC)(OCC)OCC`, the growth is 100%.
Take `CCOc1cc(CCNS(=O)(=O)c2ccc(C)cc2)c(C(C)=O)cc1OCC`: the growth was 87.3% [100 µM].
The same measure, in the same setting: the figure for `CC(=O)c1ccc(NS(=O)(=O)c2ccc([N+](=O)[O-])cc2)cc1` is 87.9%; for `COC(=O)[C@H](CCCCNC(=O)OCc1ccccc1)NC(=O)[C@@H](NC(=O)Nc1cc(C(F)(F)F)cc(C(F)(F)F)c1)C(C)C` it is 28% [100 µM]; for `O=C(/C=C/c1c(-c2ccccc2)[nH]c2ccccc12)S(=O)(=O)c1ccccc1` it is 82.4%.
Same read-out and setting: the figure for `CCOC(=O)C(C(=O)OCC)C1CCCCC1` is 102%; for `CNc1nc(NC2CCCC2)nc(Sc2ccc(OC)cc2)n1` it is 40.4% [100 µM]; for `O=c1sc2ncnc3ncn1c32` it is 97.4%.
The same measure, in the same setting: the figure for `Cc1nn2c(/C=C3/C(=O)Nc4cc(Cl)ccc43)c(-c3ccccc3)nc2s1` is 54%; for `Nc1nc2c(nnn2Cc2ccc(Cl)c(Cl)c2)c(=O)[nH]1` it is 95.1%.
